High-throughput results (PubChem BioAssay)
Sa growth inh – S. aureus growth inhibition; relative growth, % (concentration not given with the values); S. aureus RN4220 growth, OD600, 20 h, 42 °C; hits give low values; actives 0.53% (n = 170,000);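 active means relative growth at most 50% at the other temperature and 20+ points below 30 °C, or under 10% at both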
Sa helicase inh – blocks Staphylococcus aureus DNA helicase | purified S. aureus helicase, fluorescence unwinding assay | inhibition, % (concentration not given with the values) | actives 0.05% (n = 120,000) | AID 485395; in the data active means inhibition above about 25%, passing the limit was not always enough;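 further: 0% = mean of negative control wells and 100% = mean of positive control wells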
* marks the source's active call; other numbers are inactive results; nt = no result given. The sample as a whole holds a higher share of hits than the screen did.

SMILES	Sa growth inh	Sa helicase inh
C=CCN(CC=C)Cn1nc(Nc2ccccc2F)sc1=S	71	-11
O=C(c1cccc(Cl)c1)c1nnc(-c2ccccc2)o1	88	12
S=c1[nH]nc(-c2ccc3c(c2)OCO3)o1	36*	8
CCc1ccc(C(=O)/C=C2\Sc3ccccc3NC2=O)cc1	65	9
O=C(Nc1ccccc1)Nc1nnc(C(F)(F)F)s1	1.1*	nt
O=C(NCCc1ccc(Cl)cc1)C1CCN(c2ncnc3c2nc2n3CCCCC2)CC1	95	nt
CC(=O)NC1=CC(=O)c2nonc2C1=O	-0.7*	19
NCCS(=O)(=O)O	97	nt
COc1cccc2c1C(=O)c1c(O)c3c(c(O)c1C2=O)C[C@@](O)(C(C)=O)C[C@@H]3O[C@H]1C[C@H](N)[C@H](O)[C@H](C)O1	18	nt
Cc1cc2ccccn2c1C(=O)Nc1ccccc1	87	-4
CC1(C)S[C@@H]2[C@H](NC(=O)[C@@H](N)c3ccc(O)cc3)C(=O)N2[C@H]1C(=O)O	-0.4*	nt
CC(=O)N1CCN(Cc2csc(Nc3ccccc3)n2)CC1	106	-6
Cc1[nH]c2ccc(C(=O)NC3CC3)cc2c1C	115	2
NNC(=O)CSc1nnc2c(n1)[nH]c1ccccc12	78	-10
Cc1onc(-c2ccccc2)c1C(=O)NC12CC3CC(CC(C3)C1)C2	93	-7
Cn1c(=O)n(C)c2cc(Nc3nc4ccc(Cl)cc4n4nnnc34)ccc21	85	-21
FC(F)(F)COc1nc(NCCOC23CC4CC(CC(C4)C2)C3)nc(OCC(F)(F)F)n1	79	18
CCOc1ccc(N2CC(c3nc4ccccc4n3CCOc3ccccc3OC)CC2=O)cc1 (stereo not given)	96	nt
CNC(=O)c1c[nH]n2c(=O)c(Cc3ccccc3F)c(C)nc12	105	nt
CCOc1ccc(NC(=O)N2CCC(CN3CCC(C)CC3)CC2)cc1	91	nt
Cc1ccc(OCC(=O)N2CCCCC2)cc1	87	1
Cn1c(SCc2cc(=O)oc3cc(O)c(O)cc23)nc2ccccc21	71	67*
O=c1cc(O)sc2ccccc12	57	0
Cc1ccc(Nc2ssc(=O)c2Cl)cc1C	88	-5
CCOC(=O)c1cnc2ccc(OCC)cc2c1Nc1cc(Cl)c(OC)cc1OC	95	nt
SMILES	Sa growth inh	Sa helicase inh
Cc1cccc(NC(=O)c2ccc3oc(=O)c(S(=O)(=O)c4ccc(F)cc4)cc3c2)c1C	98	nt
COc1cccc2c1C(=O)c1c(O)c3c(c(O)c1C2=O)C[C@@](O)(C(=O)CO)C[C@@H]3O[C@H]1C[C@H](N)[C@@H](O)[C@H](C)O1	2.0*	nt
COc1cc2c(cc1OC)/C(=C/c1cccs1)C(=O)N2	106	nt
CCc1cc(-c2[nH]ncc2-c2ccc(Br)cc2)c(O)cc1O	nt	-17
Cc1nc(-c2ccc(F)cc2)sc1CCNC(=O)c1ccccc1C(F)(F)F	104	nt
CCOC(=O)Nc1ccc2c(CN(C)CC(=O)Nc3cccc(C)c3C)cc(=O)oc2c1	93	-15
COc1nc(C)nc(/N=C\NO)n1	86	24
Oc1ccc(Cl)cc1Sc1cc(Cl)ccc1O	3.6*	12
COC(=O)C1=NOC2C(=O)N(c3ccccc3)C(=O)C12 (stereo not given)	102	10
CC1=C(C(N)=O)C(c2ccco2)C(C#N)=C(SCC(N)=O)N1 (stereo not given)	120	10
CCCS(=O)(=O)c1ncc(Cl)c(C(=O)N(Cc2ccccc2)Cc2ccco2)n1	1.2*	nt
c1ccc2cc3c(Nc4ccc(N5CCOCC5)cc4)ccnc3cc2c1	99	18
O=c1[nH]c(=O)n([C@H]2C[C@H](O)[C@@H](CO)O2)cc1F	-0.6*	nt
CCOC(=O)c1sc(-c2ccc(F)cc2)cc1N	48*	-6
CCOc1nnc(NS(=O)(=O)c2ccc(N=Cc3ccccc3O)cc2)s1	7.8*	13
CC1=C(C(=O)N2CCOCC2)C(c2ccccc2F)C2=C(CC(C)(C)CC2=O)N1 (stereo not given)	nt	4
O=C(O)c1ccccc1NS(=O)(=O)c1ccccc1	120	13
NC(=O)c1ccccc1NC(=O)Nc1ccccc1	104	3
CC(C)(C)CC(C)(C)c1ccc(OCCOCC[N+](C)(C)Cc2ccccc2)cc1	-0.3*	nt
Cc1ccc(C)n1-c1ccc(C(=O)OCc2nc3ccsc3c(=O)[nH]2)cc1	48*	1
CCOC(=O)Cn1c(=O)c2c(nc3n2CCN3c2ccc(CC)cc2)n(C)c1=O	123	nt
CCc1ccc(S(=O)(=O)/N=C2/C=C(Nc3ccccc3)C(=O)c3ccccc32)cc1	83	9
Cc1cc(Nc2ccccc2C)nc(-n2nc(C)cc2C)n1	-0.2*	nt
CCc1ccc2[nH]c3nc(C)cc(C)c3c(=O)c2c1	105	21
Cc1cc(NC(=O)c2ccc(N3C(=O)CCC3=O)cc2)nc2c1c(=O)oc1ccccc12	0.1*	-11
SMILES	Sa growth inh	Sa helicase inh
N#CC(C#N)=NNc1ccccc1C(N)=O	-0.5*	21
CCCn1cnc2cc(NCc3ccccc3O)ccc21	98	0
CCCNC(=O)CCNS(=O)(=O)c1ccc2c(c1)c(=O)n(C)c(=O)n2C	109	nt
CCS(=O)(=O)c1nc2ccccc2n1CC(=O)N(C(C)C)C(C)C	99	11
COc1ccc(C(=O)Cn2nc(CNc3ccc(Br)cc3)[n+]3c2CCCCC3)cc1	1.4*	7
Cc1cc(Nc2ncc(Cl)cc2Cl)n[nH]1	2.2*	2
CC(C)Sc1ncc(Cl)c(C(=O)Nc2nnc(C(C)C)s2)n1	97	nt
Cc1cc(C)n(-c2ccc(C(=O)Nc3ccc4c(c3)OCCO4)cc2)n1	97	13
O=C(Cc1ccc(F)cc1)NCCc1csc(-c2ccc(C(F)(F)F)cc2)n1	127	nt
CC(C)Cn1c(CO)nc2ccccc21	nt	-16
CCCCn1cnc2cc(NCc3cc(OC)c(OC)c(OC)c3)ccc21	99	19
CCn1c(O)c(C=Nc2cccc(O)c2)sc1=S	95	-19
N#CC1=C(CBr)NC(CBr)=C(C#N)C12CCCCC2	131	48*
CC1COc2c(F)c(F)cc3c(=O)c(C(=O)O)cn1c23 (stereo not given)	nt	18
O=C(O)c1ccc(NS(=O)(=O)/C=C/c2ccccc2)cc1	nt	-14
CC(=O)Nc1ccc2[nH]c(C)c(C)c2c1	113	-15
O=C(Cn1cc(S(=O)(=O)Cc2cccc(Cl)c2)c2ccccc21)Nc1ccc(F)c(Cl)c1	100	nt
CN(C1=CC(=O)c2ccccc2C1=O)c1ccccc1	nt	-4
O=C1C2SCCN2C(=S)N1c1cccc(C(F)(F)F)c1 (stereo not given)	46*	nt
CN1/C(=C/C=C/c2oc3ccccc3[n+]2C)Oc2ccccc21	-1.0*	-98
CS(=O)(=O)c1ccc([C@@H](O)[C@@H](CO)NC(=O)C(Cl)Cl)cc1	14	nt
Cc1cccc(Cn2nnc3c(=O)[nH]c(C4CCCN(C(=O)c5ccc(C(C)(C)C)cc5)C4)nc32)c1 (stereo not given)	60	nt
CC(C)(C)c1ccc(Cn2c(N)nc3ccccc32)cc1	6.3*	10
CS(=O)(=O)c1ccc([C@@H](O)[C@@H](COC(=O)CN)NC(=O)C(Cl)Cl)cc1	52	nt
O=C(NCc1ccncc1)c1cccc(Oc2ccccc2)c1	105	0
